# High-throughput results from PubChem BioAssay.
# The list is not random: actives were taken first. Their share in the collection is about 18%.
# VDR inhibitor – Inhibitors of the vitamin D receptor (VDR): qHTS; Vitamin D3 receptor (Homo sapiens), P11473; VDR-SRC2-3 peptide fluorescence polarization, 2 h; Potency, µM, without a hit: max response, negative = inhibition, most hits filed as inhibitors; 400,000 compounds, 0.93% hits
# Target sequence (P11473 whole entry, looked up): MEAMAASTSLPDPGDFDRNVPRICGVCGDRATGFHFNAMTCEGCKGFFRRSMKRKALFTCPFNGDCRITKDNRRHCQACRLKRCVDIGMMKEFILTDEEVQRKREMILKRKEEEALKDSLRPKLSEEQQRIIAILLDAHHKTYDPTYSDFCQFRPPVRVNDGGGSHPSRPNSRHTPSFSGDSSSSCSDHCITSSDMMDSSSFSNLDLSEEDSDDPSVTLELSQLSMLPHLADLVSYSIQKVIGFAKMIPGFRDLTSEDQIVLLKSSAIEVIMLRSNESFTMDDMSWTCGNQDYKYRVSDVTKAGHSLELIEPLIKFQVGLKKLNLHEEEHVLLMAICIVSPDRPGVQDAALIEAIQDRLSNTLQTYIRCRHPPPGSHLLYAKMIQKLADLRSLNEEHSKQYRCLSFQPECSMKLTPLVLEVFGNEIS
#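 Compounds are added to VDR with labelled SRC2-3 coactivator peptide and held 2 h at room temperature. Inhibition of the VDR–peptide interaction is then read as a change in fluorescence polarization.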
# PLK1 PBD inh – qHTS for Inhibitors of PLK1-PDB (polo-like kinase 1 - polo-box domain): Primary Screen; Serine/threonine-protein kinase PLK1 (Homo sapiens), P53350; Plk1 PBD binding of FITC phosphopeptide, fluorescence polarization; Potency, µM, for inactives: max response, negative = inhibition, actives largely listed as inhibitors; 360,000 compounds, 2.8% hits; AID 720504, 2013; further: series mostly up to about 57 µM; nearly all actives have a fitted effect of over 65% in size
# TDP1 block – qHTS Assay for Inhibitors of Tyrosyl-DNA Phosphodiesterase (TDP1). recombinant TDP1, AlphaScreen DNA substrate cleavage. 350,000 compounds, 0.28% hits. Potency, µM (doses to about 130 µM), for the others: top-dose activity change, negative = inhibition, most hits filed as inhibitors; further: nearly all actives have a fitted effect of over 40% in size
#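 Steps: enzyme plus compound, 15 min RT; add biotin/phosphotyrosine-FITC oligonucleotide (15 nM final), react 5 min; add donor/acceptor beads (10 ug/ml final), 10 min; read AlphaScreen. Tdp1 at 1 nM final.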
# KAT2A inh – qHTS Assay for Inhibitors of GCN5L2; GCN5L2 HAT assay, ThioGlo1 CoA-SH fluorescence; Potency, µM (highest dose often 58.9 µM), for the others: at the highest dose activity change, negative = inhibition, most hits filed as inhibitors; 390,000 compounds, 0.21% hits; AID 504327, 2011
#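 Fluorescence readout, Ex340nm/Em540nm: ThioGlo1 (50uM final) reacts with free CoA thiol released as 20nM GCN5L2 acetylates H3(1-25) peptide (75uM) using acetyl-CoA (70uM). Compound and enzyme sat 15 min beforehand; 20 min room-temperature reaction.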
# TDP1 cell noCPT – qHTS for Inhibitors of human tyrosyl-DNA phosphodiesterase 1 (TDP1): qHTS in cells in absence of CPT | Potency, µM (doses to about 46.2 µM), without a hit: top-dose activity change, negative = growth inhibition, hits mostly inhibitors | 420,000 compounds, 15% hits | DT40 Tdp1-/- hTDP1 cells, no CPT, ATP luminescence, 48 h | AID 686978, 2013; further: nearly all actives have a fitted effect of over 55% in size
#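 Cells were dispensed at 400 per well, compounds added by pin tool, plates incubated ≥48 hr at 37 °C, then CellTiter-Glo added for 30 min at room temperature before luminescence reading. Line: DT40 Tdp1-/- complemented with hTDP1; camptothecin omitted.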
# DT40 TDP1 CPT – qHTS for Inhibitors of human tyrosyl-DNA phosphodiesterase 1 (TDP1): qHTS in cells in presence of CPT; chicken DT40 Tdp1-/-;hTDP1 cells + 20 nM CPT, ATP luminescence, 48 h; Potency, µM (series often up to 46.2 µM), without a hit: at the top dose activity change, negative = growth inhibition, most hits filed as inhibitors; 420,000 compounds, 12% hits; further: nearly all actives have a fitted effect of over 55% in size
#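 Chicken DT40 Tdp1-/- cells stably complemented with human TDP1 were seeded at 400 cells/well in medium containing 20 nM camptothecin, exposed to pin-transferred compounds, and grown at 37 °C for at least 48 hr. Viability was read as ATP luminescence.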
# Numbers without * were called inactive; ? = inconclusive; nt = no result shown; [ ] = remark or other dose. The call rests on the fitted dose curve; in most records, active means well fitted curve in the direction sought with a large enough effect; inconclusive means small, poorly fitted or top-dose-only effect, or another doubt; inactive means no such curve, though single readings can be large; an effect the other way counts as inactive or inconclusive. On the % scale 0 is the no-effect control and ±100 the full control effect; potency means the concentration at half of the fitted maximal effect.
SMILES,VDR inhibitor,PLK1 PBD inh,TDP1 block,KAT2A inh,TDP1 cell noCPT,DT40 TDP1 CPT
CC(C)Cc1nc2ccccc2n1CCc1ccccc1,2%,-1%,3%,-1%,?,23µM*
COc1cc(COCC(O)CN2CCN(CCN3C(=O)c4cccc5cccc(c45)C3=O)CC2)cc(OC)c1OC (stereo not given),5%,-13%,5%,-2%,12µM*,18µM*
CN(O)/C=C/C(=O)c1ccc(Br)cc1,-4%,27µM*,5%,-6%,?,16µM*
Cc1cccc(CNC(=O)C2CCC(=O)N(CCc3cccc(F)c3)C2)n1 (stereo not given),-22%,-8%,nt,-9%,14%,-1%
Cc1noc(C)c1-c1nc(N2CCN(C)CC2)c2ccccc2n1,-14%,nt,nt,-5%,-10%,-19%
COc1cc(NC(=O)CNC(c2ccccc2)c2ccccc2)cc(OC)c1OC,-19%,5%,nt,0%,21µM*,26µM*
COc1ccc(C(=O)n2nc(-c3ccco3)nc2NCc2cccs2)cc1OC,-6%,nt,5%,-25%,?,?
O=C(C1=C[C@@H](c2coc3ccccc3c2=O)C[C@@H](OCc2ccc(CO)cc2)O1)N1CCOCC1,-6%,-9%,5%,-2%,-8%,-20%
Cc1ccc(C[C@@H](NS(=O)(=O)c2ccc(C(=O)O)cc2)C(=O)O)cc1,nt,nt,16%,1%,nt,nt
CCCCN(c1ccccc1)S(=O)(=O)c1cc2c3c(c1)C(C)C(=O)N3CCC2 (stereo not given),11%,nt,-8%,3%,29µM*,10µM*
O=C(N/N=C/c1c(O)n(Cc2ccccc2)c(=O)c2ccccc12)c1cccnc1,-17%,13%,13%,-3%,9.2µM*,?
CCOc1ccc(-c2cccc(NS(=O)(=O)c3ccc(C)s3)c2)nn1,19%,nt,4%,-6%,?,23µM*
CCOc1ccc2nc(-c3ccccc3)nc(SCC(=O)OC)c2c1,-11%,7%,nt,-4%,-10%,13%
COc1ccccc1-c1cc(C(=O)NCc2ccccc2)c2c(-c3ccc(C)cc3)[nH]nc2n1,-8%,nt,-2%,-20%,?,23µM*
CNC(=S)Nc1ccc(N2CCN(c3ccc(C(F)(F)F)cn3)CC2)nc1,33%,2%,-3%,-1%,26µM*,?
Cc1ccc(Cn2c(=N)c(C(=O)NC3CCCCC3)cc3c(=O)n4ccccc4nc32)cc1,27%,-2%,1%,-2%,6.5µM*,5.8µM*
Cc1ccc(NS(=O)(=O)c2ccc3c(c2)C(C(C)C)C(=O)N3)cc1C (stereo not given),4%,nt,3%,-3%,29µM*,?
CC(=O)Nc1ccc(S(=O)(=O)N2CCC3(CC2)CC(=O)c2ccccc2O3)cc1,-6%,-12%,-1%[0.505 µM],0%,?,?
Cc1ccc(Cl)cc1-n1ncc2c(NC3CCCCC3)ncnc21,17%,nt,13%,-10%,15µM*,9.2µM*
Cc1ccc(S(=O)(=O)NC(=O)C2(C)CCN2C(=O)C2(c3ccc(Cl)cc3)CC2)cc1 (stereo not given),nt,-12%,nt,nt,-8%,-7%
CCOC(=O)c1ccc(NC(=O)CN2C(=O)CC(c3ccc(C)c(C)c3)=Nc3ccccc32)cc1,5%,nt,5%,-1%,?,?
Cc1nc(SCC(=O)Nc2ccccn2)n[nH]1,21%,0%,-1%,-8%,1%,3%
Cc1ccccc1Nc1c(-c2c(F)cccc2Cl)nc2ccc(Br)cn12,-12%,nt,-2%,-3%,?,?
Cc1ccc(C(=O)NCC(c2ccc(F)cc2)N2CCOCC2)s1 (stereo not given),-9%,6%,0%,-4%,-24%,-1%
C[C@@H]1CCCCO[C@H](CN(C)S(=O)(=O)c2ccc(F)cc2)[C@@H](C)CN([C@H](C)CO)C(=O)c2cc(NC(=O)Nc3ccc(C(F)(F)F)cc3)ccc2O1,nt,3%,nt,nt,8.2µM*,9.2µM*
SMILES,VDR inhibitor,PLK1 PBD inh,TDP1 block,KAT2A inh,TDP1 cell noCPT,DT40 TDP1 CPT
Cc1ccc(NC(=O)C2CCCN(c3ncnc4c3nc3n4CCCCC3)C2)cc1Cl (stereo not given),2%,-3%,6%,-26%,21µM*,?
CC(=O)N1CCN(c2c(F)c(F)c(C(F)(F)F)c(F)c2F)CC1,-3%,-10%,-4%,15%,15µM*,?
Cc1cc(C)c2oc(C(=O)Nc3c(C)n(C)n(-c4ccccc4)c3=O)cc(=O)c2c1,11%,nt,-5%,2%,-10%,1%
NC(=O)C1CCN(c2ccnc3cc(Cl)ccc23)CC1,4%,-9%,3%,-4%,5%,2%
CCOc1ccc(S(=O)(=O)N2CCN(C(=O)C3CCC3)CC2)cc1,-3%,3%,nt,-6%,?,?
CC(NC(=O)CCn1nc(-c2ccc(Cl)cc2)ccc1=O)c1ccccc1 (stereo not given),-7%,-3%,3%,-9%,5%,-17%
CC1Cc2ccccc2N1C(=S)Nc1cccc(S(=O)(=O)N(C)C)c1 (stereo not given),-2%,-3%,-1%,-4%,?,16µM*
COc1cc(OC)cc(C2=Nn3c(nnc3-c3ccccc3OC)SC2)c1,nt,nt,1%,nt,nt,nt
